From PubChem BioAssay AID1211 (NMMLSC, 2008)
Active and inactive are the calls of the source. The rule behind the calls is not given here.

Each compound was assayed against Estrogen receptor (Homo sapiens) (UniProt P03372) (assay: displacement of fluorescent estrogen from ERalpha – cell-based, Cos7 ERalpha-GFP, flow cytometry, primary screen (AID 1211;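 note: 0% = DMSO vehicle wells and 100% = no E2-Alexa633 signal left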)). Settings: fluorescent ligand competition, at 10 µM, stronger effect = higher value.
Estrogen receptor (Homo sapiens), sequence (P03372 whole entry, looked up): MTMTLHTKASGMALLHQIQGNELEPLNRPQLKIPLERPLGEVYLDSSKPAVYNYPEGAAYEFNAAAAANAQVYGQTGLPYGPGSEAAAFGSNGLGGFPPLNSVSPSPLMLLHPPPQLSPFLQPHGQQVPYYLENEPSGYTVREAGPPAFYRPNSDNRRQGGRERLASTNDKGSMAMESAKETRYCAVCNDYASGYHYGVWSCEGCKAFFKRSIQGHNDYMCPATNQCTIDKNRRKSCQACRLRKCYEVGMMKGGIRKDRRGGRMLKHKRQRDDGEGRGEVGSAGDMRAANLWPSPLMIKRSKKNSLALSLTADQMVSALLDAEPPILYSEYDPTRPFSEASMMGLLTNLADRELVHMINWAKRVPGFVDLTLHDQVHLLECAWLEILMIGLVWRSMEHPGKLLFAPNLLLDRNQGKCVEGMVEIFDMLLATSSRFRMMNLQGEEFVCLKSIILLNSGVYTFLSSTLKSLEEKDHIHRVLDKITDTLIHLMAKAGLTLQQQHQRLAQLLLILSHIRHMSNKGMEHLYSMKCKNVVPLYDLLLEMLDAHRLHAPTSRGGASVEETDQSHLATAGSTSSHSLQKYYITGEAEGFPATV

| SMILES | inhibition of ligand binding |
| --- | --- |
| COc1cccc(C2NCCc3cc(OC)c(OC)cc32)c1 (centres undefined) | 10% (inactive) |
| CC(Nc1ccc(N2CCNCC2)cc1[N+](=O)[O-])C12CC3CC(CC(C3)C1)C2 (centres undefined) | 5% (inactive) |
| COc1ccc(NS(=O)(=O)c2ccc3c(c2)[C@H]2C=CC[C@H]2[C@@H](c2ccc(F)cc2)N3)cc1 | 14% (inactive) |
| C=CCSC1=N/C(=C\C=C\c2ccco2)C(=O)S1 | 0% (inactive) |
| CCOc1cc2c(c([N+](=O)[O-])c1)NC(c1ccc(Br)cc1)C1CC=CC21 (centres undefined) | 0% (inactive) |
| O=C(COC(=O)C1CC2C=CC1C2)NCc1ccco1 (centres undefined) | 16% (inactive) |
| N#Cc1ccc(-c2cccnc2)nc1SCC(=O)Nc1sc2c(c1C#N)CCC2 | 15% (inactive) |
| CCC1(CC)NC(=O)N(CC(=O)Nc2sc3c(c2C(N)=O)CCC3)C1=O | 38% (inactive) |
| O=C(Nc1cc(C(F)(F)F)ccc1N1CCOCC1)C1Cc2ccccc2CN1C(=O)c1ccco1 (centres undefined) | 56% (inactive) |
| COc1ccc(CNC(=O)COC(=O)c2cc(-c3ccco3)nc3ccccc23)cc1 | 20% (inactive) |
| CCc1cc2c3c(c(=O)oc2cc1OCC(=O)O)CCCC3 | 10% (inactive) |
| CCNC(=O)N1c2ccc(OCC)cc2C(C)=CC1(C)C | 10% (inactive) |
| CCOc1cc2c(cc1OCC)C(C1CCCCC1)NCC2 (centres undefined) | 1% (inactive) |
| COc1cccc(NS(=O)(=O)c2ccc3c(c2)C2C=CCC2C(c2ccc(C(=O)O)cc2)N3)c1 (centres undefined) | 37% (inactive) |
| O=C(O)c1ccc2c(c1)C1C=CCC1C(c1cc3c(cc1Br)OCO3)N2 (centres undefined) | 79% (active) |
| COc1cccc(C2Nc3c(F)cc(Br)cc3C3C=CCC32)c1OC (centres undefined) | 60% (inactive) |
| CCN(c1ccccc1)S(=O)(=O)c1ccc2[nH]cc(C(=O)NCCOC)c(=O)c2c1 | 22% (inactive) |
| COc1ccc(C2(CNCC(N)=O)CCCC2)cc1OC | 10% (inactive) |
| COc1cc([C@@H]2Nc3ccc(S(=O)(=O)Nc4ccccc4F)cc3[C@@H]3C=CC[C@@H]32)cc(OC)c1OC | 5% (inactive) |
| CCCc1c(C(=O)OCC)[nH]c2c1C(=O)CC(c1ccccc1)C2 (centres undefined) | 27% (inactive) |

| SMILES | inhibition of ligand binding |
| --- | --- |
| CC(=O)c1ccc2c(c1)C1C=CCC1C(c1cccc([N+](=O)[O-])c1)N2 (centres undefined) | 68% (active) |
| COc1cc(/C=N/N2CCN(C3c4ccccc4-c4ccccc43)CC2)cc(OC)c1O | 0% (inactive) |
| O=[N+]([O-])c1ccc(Cl)c2c1C1C=CCC1C(c1ccccn1)N2 (centres undefined) | 53% (inactive) |
| COc1cc(C2CC(=O)Nc3c2ccc2ccccc32)cc(Cl)c1O (centres undefined) | 0% (inactive) |
| O=C1CC(c2ccc3c(c2)OCO3)c2ccc3ccccc3c2N1 (centres undefined) | 0% (inactive) |
| O=C(O)C1Nc2c(O)cccc2C2C=CCC12 (centres undefined) | 6% (inactive) |
| CC1CCN(Cc2c(O)ccc3c4c(c(=O)oc23)CCC4)CC1 | 0% (inactive) |
| COc1ccc(C2CC(=O)Nc3ccccc3S2(=O)=O)cc1OC (centres undefined) | 0% (inactive) |
| CCCCCCc1cc2c3c(c(=O)oc2cc1OCC(=O)OC)CCC3 | 0% (inactive) |
| COc1cccc2sc(Nc3nnc(-c4ccc(F)cc4)o3)nc12 | 17% (inactive) |
| CSC(=O)CNC1(Cc2ccc(O)cc2)CCCCC1 | 11% (inactive) |
| CSCCC(NC(=O)c1ccco1)C(=O)OCC(=O)Nc1sccc1C#N (centres undefined) | 4% (inactive) |
| COc1ccccc1C1Nc2c(C(=O)O)cccc2C2C3CCC(C3)C12 (centres undefined) | 19% (inactive) |
| CCCOc1cc2oc(=O)c3c(c2cc1CC)CCCC3 | 0% (inactive) |
| O=c1cc(CSc2nnnn2-c2ccccc2)nc(Nc2ccc(F)cc2)[nH]1 | 26% (inactive) |
| CCCCc1cc(=O)oc2c(C)c(O)ccc12 | 0% (inactive) |
| Cn1c(SCC(=O)N2c3ccccc3CCc3ccccc32)nnc1-c1cc2ccccc2cc1O | 34% (inactive) |
| Cc1ccc(-n2cc3c(c(C#N)c2=N)CC(C)(C)CC3=O)cc1 | 35% (inactive) |
| CCOC(=O)C1=C(C)NC(=O)NC1c1ccco1 (centres undefined) | 56% (inactive) |
